# Laboratory results from PubChem BioAssay AID1159606 (Sanford-Burnham Center for Chemical Genomics, 2016).
# In all, about 360,000 compounds went through this assay and about 7,300 (2%) were called active. Rule as the data show it: active = inhibition above about 50%; inactive = the rest. For the sample, actives were picked, then their nearest neighbours and some compounds at random.
# Assay: inhibitors of TWEAK-Fn14 signaling, primary screen, luciferase reporter cells, uHTS (AID 1159606)
# Conditions: TWEAK-stimulated Fn14 reporter cells, luciferase luminescence, 8 h; at 10 µM; active compounds read high
row,SMILES,inhibition
1,Clc1ccc(Cn2ncc3c(NCc4cccnc4)ncnc32)cc1,31.4% (inactive)
2,CC(=O)C1=CCC(c2ccccc2)N(S(=O)(=O)c2ccc(C)cc2)C1 (centres undefined),15.7% (inactive)
3,O=C(O)C(F)(F)C(NCc1ccccc1)c1ccccc1 (centres undefined),-8.01% (inactive)
4,O=C(c1ccc2c(c1)C(=O)N(c1ccc(Cl)cc1)C2=O)N1CCN(c2ccccn2)CC1,-12.4% (inactive)
5,C=CCN(CC=C)S(=O)(=O)c1ccc(C(=O)Nc2nc3c(s2)CCc2ccccc2-3)cc1,-34.3% (inactive)
6,COc1ccc(S(=O)(=O)N2CN(CCc3ccc(OC)c(OC)c3)c3nc4ccccc4nc32)cc1,14% (inactive)
7,S=C(c1ccc(-c2ccccc2)o1)N1CCCCC1,-8.48% (inactive)
8,O=C(Nc1ccc(Cl)cn1)c1cnn2cccnc12,5.94% (inactive)
9,CN(C)C1CN(Cc2cn(Cc3ccccc3)nn2)S(=O)(=O)C1 (centres undefined),7.88% (inactive)
10,Cc1ccc(-c2csc(NC3OC(=O)c4ccccc43)n2)cc1 (centres undefined),85.8% (active)
11,Cc1cccc(C(=O)O)c1[N+](=O)[O-],-0.13% (inactive)
12,CCOc1ccc(CN2CCNC(=O)C2CC(=O)NCCCC2CCCC2)cc1 (centres undefined),7.15% (inactive)
13,CC1(C)Oc2ccc3ccc(=O)oc3c2/C(=C/NCCO)C1=O,4.08% (inactive)
14,Cc1ccc(-c2nc3c(C)cc(Br)cn3c2Cc2ccccc2)cc1,13.1% (inactive)
15,CCCNCc1cc(OCC)c(OCC(=O)Nc2ccccc2)cc1Br,3.35% (inactive)
16,CCOc1ccc(NCCC(=O)c2ccc3c(c2)OCO3)cc1,-3.49% (inactive)
17,CC(=O)Nc1cc(-c2ccccc2N(C)C)cn2c(-c3ccc(F)c(Cl)c3)cnc12,-9.86% (inactive)
18,Cc1ccc(N2C(=O)CN=C2Nc2nc(C)cc(C)n2)cc1,4.62% (inactive)
19,CN(C(=O)c1cccc(OC2CCN(S(=O)(=O)N(C)C)CC2)c1)C1CCOC1 (centres undefined),-26.3% (inactive)
20,O=C1NC[C@@H](CCCCN2CCN(CCc3ccc(O)cc3)C(=O)C2=O)N(CC2CCCCC2)C1=O,10.2% (inactive)
21,Cc1cc(Cl)ccc1NNC(=O)c1snnc1C,78.6% (active)
22,COc1ccccc1C(=O)NC(=S)NC12CC3CC(CC(C3)C1)C2,0.54% (inactive)
23,CCn1c(/C=C/c2ccc([N+](=O)[O-])o2)nc2ccccc2c1=O,63.4% (active)

row,SMILES,inhibition
1,O=C(Cc1ccccc1)Nc1ccc(NC(=O)c2cccnc2)cc1,2.31% (inactive)
2,O=C(NNC(=O)c1ccc(-n2cncn2)c([N+](=O)[O-])c1)c1ccccc1,2.77% (inactive)
3,CCOc1ccccc1/C=N/Nc1nc2ccccc2o1,15.2% (inactive)
4,O=C(C1CCN(S(=O)(=O)c2ccc(Br)s2)CC1)N1CCN(c2ccccc2)CC1,35.1% (inactive)
5,COc1cc(/C=C/C(=O)OCC(=O)Nc2cccc(Oc3ccccc3)c2)ccc1O,14.2% (inactive)
6,CSc1ccccc1NC(=O)COC(=O)CCCOc1ccc(C)cc1,-5.19% (inactive)
7,COc1ccc(NC(=O)CCNC(=O)Cn2cnc3sc4c(c3c2=O)CCCC4)cc1OC,-3.89% (inactive)
8,COc1ccc(NC(=O)CCCNC(=O)Cn2cnc3sc4c(c3c2=O)CCCC4)cc1OC,4.82% (inactive)
9,CCN(CC)C(=O)[C@H]1C[C@H](CC(=O)NCC23CC4CC(CC(C4)C2)C3)C(=O)N2CCc3c([nH]c4cc(CCC(=O)N(C)C)ccc34)[C@]12C,6.21% (inactive)
10,CC(Nc1ccc([N+](=O)[O-])cc1[N+](=O)[O-])c1ccccc1 (centres undefined),-18.4% (inactive)
11,Cc1nc2ccc(NC(=O)N3CCC(c4ccccc4)C3)cc2nc1C (centres undefined),0.79% (inactive)
12,CC(C)n1cnc2c(Nc3cccc(Cl)c3)nc(N(CCO)CCCO)nc21,54.7% (active)
13,CCCc1cc(=O)oc2c(C)c(OC(C)C(=O)NCC(O)c3ccccc3)ccc12 (centres undefined),-28.2% (inactive)
14,O=C(O)c1ccc(N/N=C/c2ccc3ncccc3c2)cc1,95.2% (active)
15,CC(C)(C)c1cc(NC(=O)NN2CCOCC2)nn1-c1c(Cl)cc(Cl)cc1Cl,4.79% (inactive)
16,COc1ccc(C(c2nnnn2C2CCCC2)N2CCN(C/C=C/c3ccccc3)CC2)cc1 (centres undefined),-2.02% (inactive)
17,COc1cccc(CN2C(=O)CCC2(C)C(=O)NC2CCCCCC2)c1 (centres undefined),9.99% (inactive)
18,COC(=O)c1c(-c2ccc(C)cc2)csc1N,-2.01% (inactive)
19,COc1cc(N2C(=O)c3ccccc3C2=O)c(Cl)cc1C(=O)OCC(=O)N1CCOCC1,16.7% (inactive)
20,Cc1ccc2nc(-c3ccc(Br)cc3)cn2c1,98.8% (active)
21,COc1ccc(N(CC(=O)Nc2cc(OC)ccc2OC)S(=O)(=O)c2c(C)noc2C)cc1,-0.61% (inactive)
22,O=C(Nc1ccccc1)N1CCN(C2c3ccccc3-c3ccccc32)CC1,-2.27% (inactive)
23,CCN(C(=O)CSc1nnc2ccccn12)C1CCS(=O)(=O)C1 (centres undefined),7.23% (inactive)

row,SMILES,inhibition
1,O=c1oc2ccccc2cc1-c1cn(-c2ccccc2)c(=S)[nH]1,107% (active)
2,CN1CCN(c2ccc([N+](=O)[O-])c(Sc3nc4ccccc4[nH]3)c2)CC1,17% (inactive)
3,CC(=O)Nc1ccc(S(=O)(=O)N2CCCC2C(=O)O)cc1 (centres undefined),0.16% (inactive)
4,Cc1cnc(NC(=O)c2ccccn2)s1,55.5% (active)
5,O=C(C(c1ccccc1)c1ccccc1)N1CCN(CC(O)COc2ccccc2)CC1 (centres undefined),3.97% (inactive)
6,N#Cc1cccc(NC(=O)COC(=O)c2ccccc2C(=O)c2ccc(Cl)c([N+](=O)[O-])c2)c1,99.5% (active)
7,OCCC1CN(Cc2ccc(Oc3ncccn3)cc2)CCN1CCc1ccccc1 (centres undefined),75.5% (active)
8,COc1ccc(C(=O)N2CCCCC2c2cc(C(=O)Nc3ccccc3)no2)cc1 (centres undefined),-7.61% (inactive)
9,CC(Oc1ccc2c(-c3ccccc3)cc(=O)oc2c1)C(=O)NC(Cc1c[nH]c2ccccc12)C(=O)O (centres undefined),-2.3% (inactive)
10,Cc1ccc(-c2csc(NC(=O)C3=COCCO3)n2)cc1C,1.4% (inactive)
11,CC(C)NS(=O)(=O)c1ccc(NC(=O)c2cccnc2)cc1,-3.3% (inactive)
12,CC(=O)Nc1cccc(C(=O)OCC(=O)NCc2cc(C)c(O)c(C)c2)c1,-19.2% (inactive)
13,C=C1C(=O)OC2C1CCC(C)=CCCC1(C)OC21 (centres undefined),81.5% (active)
14,Cc1csc(SCC(=O)Nc2ccc(C)c(S(=O)(=O)N(C)C)c2)n1,-4.8% (inactive)
15,Cc1cccc(NC(=O)c2ccc(S(=O)(=O)N(C)c3ccccc3)cc2)n1,31.6% (inactive)
16,O=C1OC(/C=C/c2ccccc2)=NC/1=C/c1ccco1,51% (active)
17,COc1cccc(/C=N/Nc2cc(C)nc(-c3ccccc3O)n2)c1O,59% (active)
18,COC(=O)C1NN=C(C(=O)c2ccc(Br)cc2)C1c1cccc(Br)c1 (centres undefined),48.4% (inactive)
19,CCCCCn1nnnc1-c1nc2cc3ccccc3cc2[nH]c1=O,-12.3% (inactive)
20,Brc1ccc(-c2noc(-c3ccccc3)n2)o1,-28% (inactive)
21,CC(=O)C1C(c2ccc(Cl)cc2)c2c(n[nH]c2C)CC1(C)O (centres undefined),-9.34% (inactive)
22,Cc1ccc(-n2c(-c3ccc(Cl)cc3)n[nH]c2=S)cc1,104% (active)
23,Cc1ccc(OCC(=O)N2CCN(S(=O)(=O)c3ccc(Cl)s3)CC2)cc1C,10.7% (inactive)

row,SMILES,inhibition
1,CCN1CCC(O)(/C=C/c2ccc(C)cc2)C(C(=O)/C=C/c2ccc(C)cc2)C1 (centres undefined),88.3% (active)
2,CC1CN(C(=O)c2cc(COc3c(F)cccc3F)on2)CCN1C (centres undefined),-6.71% (inactive)
3,Cc1ccccc1C(CC(=O)c1cccs1)C(C#N)C#N (centres undefined),83.8% (active)
4,CCCCN(CC)C(=O)c1ccccc1Oc1ccccc1,11.6% (inactive)
5,OC[C@@H]1CN(Cc2ccc(F)cc2)C[C@H](n2cnc3c(NC4CCCC4)ncnc32)O1,0.72% (inactive)
6,COc1ccccc1NC(=O)Nc1nnc(Cc2ccc(F)cc2)s1,-26.6% (inactive)
7,c1cc(-c2ccc3[nH]ccc3c2)n2ccnc2c1,-2.85% (inactive)
8,CCOC(=O)C(C)n1nc(-c2ccccc2)c2ccccc2c1=O (centres undefined),7.15% (inactive)
9,O=c1cc(CO)oc(C(Nc2cccc(C(F)(F)F)c2)c2ccccn2)c1O (centres undefined),-5.67% (inactive)
10,COc1ccc(-c2nc3ccc(Br)cn3c2Cc2ccc(C)cc2)cc1OC,-20.3% (inactive)
11,CCc1c(C)nc(SCC(=O)NC2CCCC2)[nH]c1=O,15.7% (inactive)
12,COC[C@@H]1NS(=O)(=O)c2ccc(Br)cc2O[C@H]1c1ccccc1,6.78% (inactive)
13,OC(c1ccccc1)c1nc(-c2cnc3ccccc3c2)cs1 (centres undefined),12.8% (inactive)
14,CCc1ccc(Oc2coc3cc(OC(=O)c4cc5ccccc5oc4=O)ccc3c2=O)cc1,-16.7% (inactive)
15,COc1ccccc1C(=O)c1ccccc1C(=O)c1ccccc1,9.79% (inactive)
16,Cc1ccc(C2Nc3ccccc3C(=O)N2CCN2CCNC2=O)cc1 (centres undefined),-6.92% (inactive)
17,O=C(Nc1nccs1)C1CCN(S(=O)(=O)c2ccc(Cl)c(C(F)(F)F)c2)CC1,73.5% (active)
18,CCCSc1nc2c(c(=O)n(C)c(=O)n2C)n1Cc1ccc(C)cc1,68.3% (active)
19,COc1ccc2occ(C(=O)c3ccc(N=C(C)N(C)C)cc3)c2c1,-30.2% (inactive)
20,O=C(O)C(=Cc1ccc([N+](=O)[O-])cc1)CCc1ccccc1,-10.9% (inactive)
